Where “and” joins values, the source holds several entries; their conditions need not be identical. Equal values may be shown once. Results filed as inconclusive are left out. Where a call stands in place of a potency, no number is given. Calls of active or inactive are those of the source. Unless noted, the call rests on the fitted dose curve; in most records, active means well fitted curve in the direction sought with a large enough effect in the repeat runs; inconclusive means weak or mixed curves; inactive means no such curve, though single readings can be large; an effect the other way counts as inactive or inconclusive.
Columns and labels:
[1] = qHTS assay for small molecule agonists of the p53 signaling pathway (AID 651631; calls by dose curve; further: nearly all actives have a fitted effect of over 15% in size)
In short: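 Quantitative high-throughput format: 4,000 p53RE-bla HCT-116 cells/well, 5 h pre-incubation, 16 h compound exposure at 37 °C, 2 h room-temperature substrate step, fluorescence intensity measured.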

[2] = qHTS assay for small molecules that induce genotoxicity in human embryonic kidney cells expressing luciferase-tagged ATAD5 (AID 651632); further: nearly all actives have a fitted effect of over 15% in size
In short: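 Luminescent reporter readout, HEK293T ATAD5-luc line: 16 hr drug exposure (37C, 5% CO2) followed by Amplite, 30 min RT.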

[3] = qHTS assay for small molecule agonists of the p53 signaling pathway - cell viability (AID 651633; calls by dose curve;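 further: p53RE-bla HCT reporter cells with a stable beta-lactamase p53 reporter; series mostly up to about 83 µM; nearly all actives have a fitted effect of over 30% in size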)
In short: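 p53RE-bla cells were treated with compound for 16 hours at 37 C. Cytotoxicity was then measured as CellTiter-Glo luminescence after 30 min at room temperature.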

[4] = qHTS assay for small molecules that induce genotoxicity in human embryonic kidney cells expressing luciferase-tagged ATAD5 - cell viability (AID 651634; calls by dose curve; further: nearly all actives have a fitted effect of over 25% in size)
In short: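 Viability read: CellTiter-Fluor fluorescence, 30 min at 37C. Cells: HEK293T, luciferase-tagged ATAD5. Exposure: 15.5 hr, 37C, 5% CO2, compound or DMSO vehicle.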

[5] = qHTS assay for small molecule disruptors of the mitochondrial membrane potential - cell viability (AID 720634; calls by dose curve;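 further: human HepG2 liver cancer cells; series mostly up to about 83 µM; nearly all actives have a fitted effect of over 20% in size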)
In short: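 HepG2, 1 hr compound, 37 C. ATP luminescence via CellTiter-Glo, 30 min RT, same well as m-MPI.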

[6] = qHTS assay for small molecule disruptors of the mitochondrial membrane potential (AID 720635); further: potency means the concentration at half of the fitted maximal effect
In short: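 HepG2 cells exposed to compound 1 hr at 37C, then Mito-MPS dye 30 min. Ratio read of aggregate (540/590 nm) versus monomer (490/535 nm) fluorescence.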

[7] = qHTS assay to test for compound auto fluorescence at 590 nm (red) in HepG2 cells (AID 720674)
In short: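 Seeding: 2,000 HepG2 cells/well, MEM/10% FBS, overnight 37 C. Dosing: compound vs DMSO. Incubation: 1 hr, 37 C, 5% CO2. Read: fluorescence 540 ex/590 em, Rose Bengal sodium as red reference.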

[8] = qHTS assay to test for compound auto fluorescence at 535 nm (green) in HepG2 cells (AID 720675)
[9] = qHTS assay to test for compound auto fluorescence at 460 nm (blue) in HEK293 cells (AID 720678)
In short: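 Triamterene serves as the blue fluorophore standard. Compound signal at 405/460 nm is read in HEK293 wells (2,000 cells, 10% dialyzed FBS) after overnight treatment at 37C.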

[10] = qHTS assay to test for compound auto fluorescence at 590 nm (red) in HEK293 cells (AID 720679)
In short: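 We plated HEK293 cells in 10% dialyzed FBS medium, let them adhere for 4-5 hr, then added 23 nL compound. Overnight at 37C and 5% CO2 preceded fluorescence measurement at 540/590nm.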

[11] = qHTS assay to test for compound auto fluorescence at 460 nm (blue) in HEK293 cell free culture (AID 720681)
In short: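 Compounds were added to cell-free DMEM with 10% FBS and fluorescence read directly. The blue channel used 405 nm excitation and 460 nm emission, with triamterene as the reference fluorophore.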

[12] = qHTS assay to test for compound auto fluorescence at 535 nm (green) in HEK293 cell free culture (AID 720682)
In short: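 Measurement is a direct plate read of green fluorescence (485 nm in, 535 nm out) after compound addition to serum-supplemented DMEM lacking cells, with fluorescein used to express intensities.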

[13] = qHTS assay to test for compound auto fluorescence at 590 nm (red) in HEK293 cell free culture (AID 720683)
In short: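 Cell-free wells of DMEM with 10% FBS received compound, and intrinsic fluorescence was read at excitation/emission 540/590 nm. Values expressed as equivalence to Rose Bengal sodium.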

[14] = qHTS assay to test for compound auto fluorescence at 590 nm (red) in HepG2 cell free culture (AID 720684)
In short: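 Compound was pinned into wells holding MEM with 10% FBS and no cells, and red fluorescence was read at Ex/Em 540/590 nm. Signal is expressed as auto fluorescence equivalency relative to Rose Bengal sodium.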

[15] = qHTS assay to test for compound auto fluorescence at 460 nm (blue) in HepG2 cell free culture (AID 720685)
In short: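 Compound (23 nL) or DMSO pinned into cell-free MEM with 10% FBS; blue fluorescence read at 405/460 nm excitation/emission, expressed as auto-fluorescence equivalency to triamterene.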

[16] = qHTS assay to test for compound auto fluorescence at 535 nm (green) in HepG2 cell free culture (AID 720686)
[17] = qHTS assay to test for compound auto fluorescence at 460 nm (blue) in HepG2 cells (AID 720687)
In short: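 HepG2 cells in MEM with 10% FBS, attached overnight at 37 C, were exposed to compound or DMSO for 1 hr at 37 C, 5% CO2. Blue fluorescence was read at 405/460 nm, with triamterene as reference fluorophore.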

[18] = target: Glucocorticoid receptor (Homo sapiens) (UniProt P04150); test: qHTS assay to identify small molecule agonists of the glucocorticoid receptor (GR) signaling pathway (AID 720691; active means well fitted activation curve with a large enough effect in the signal ratio in the repeat runs, not every such curve was filed as active; the % refers to the signal ratio)
In short: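 qHTS in GR-bla HeLa cells: 4 h settling at 37 C/5% CO2, 18 h compound incubation at 37 C, 2 h LiveBLAzer B/G FRET substrate at room temperature, fluorescence intensity measured.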

[19] = target: Glucocorticoid receptor (Homo sapiens) (UniProt P04150); test: qHTS assay to identify small molecule antagonists of the glucocorticoid receptor (GR) signaling pathway (AID 720692; active means well fitted inhibition curve with a large enough effect in the signal ratio in the repeat runs, not every such curve was filed as active; the % refers to the signal ratio)
In short: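 Inhibition of glucocorticoid signalling is measured in HeLa cells with a GRE-controlled beta-lactamase reporter; cells are co-treated with compound and 5 nM dexamethasone (final) for 18 h before FRET substrate readout.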

[20] = qHTS assay to test for compound auto fluorescence at 535 nm (green) in HEK293 cells (AID 720680)

Sequence of Glucocorticoid receptor (Homo sapiens) (P04150 whole entry, looked up): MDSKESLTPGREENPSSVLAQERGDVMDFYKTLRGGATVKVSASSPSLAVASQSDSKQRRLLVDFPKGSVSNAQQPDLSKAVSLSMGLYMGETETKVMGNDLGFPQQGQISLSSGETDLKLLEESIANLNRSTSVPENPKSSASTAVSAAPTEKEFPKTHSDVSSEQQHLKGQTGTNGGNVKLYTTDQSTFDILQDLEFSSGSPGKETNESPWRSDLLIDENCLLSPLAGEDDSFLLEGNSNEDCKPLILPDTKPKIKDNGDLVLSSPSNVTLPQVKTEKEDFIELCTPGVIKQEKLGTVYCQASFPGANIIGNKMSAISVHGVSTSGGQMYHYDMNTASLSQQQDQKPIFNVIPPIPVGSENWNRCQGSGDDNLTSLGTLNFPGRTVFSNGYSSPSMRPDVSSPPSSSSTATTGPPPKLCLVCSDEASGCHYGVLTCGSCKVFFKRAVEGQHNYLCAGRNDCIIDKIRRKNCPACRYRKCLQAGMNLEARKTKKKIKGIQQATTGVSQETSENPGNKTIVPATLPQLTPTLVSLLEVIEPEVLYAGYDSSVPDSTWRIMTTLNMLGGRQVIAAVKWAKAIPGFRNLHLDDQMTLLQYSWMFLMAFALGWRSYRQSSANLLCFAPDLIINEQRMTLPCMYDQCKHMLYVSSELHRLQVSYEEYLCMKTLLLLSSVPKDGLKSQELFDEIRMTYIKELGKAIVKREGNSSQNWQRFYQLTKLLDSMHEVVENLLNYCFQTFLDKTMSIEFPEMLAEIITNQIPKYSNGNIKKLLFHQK

Compound	outcome [1]	outcome [2]	outcome [3]	outcome [4]	Potency [5]	Potency [6]	outcome [7]	outcome [8]	outcome [9]	outcome [10]	outcome [11]	outcome [12]	outcome [13]	outcome [14]	outcome [15]	outcome [16]	outcome [17]	outcome [18]	Potency [19]	outcome [20]
Cn1cc(-c2ccccc2)c(=O)c(-c2cccc(C(F)(F)F)c2)c1	inactive	inactive	inactive	inactive	inactive	inactive	inactive	inactive	inactive	inactive	inactive	inactive	inactive	inactive	inactive	inactive	inactive	inactive	inactive	–
NCC(O)c1ccc(O)cc1 (stereo unspecified)	inactive	inactive	inactive	inactive	inactive	inactive	inactive	inactive	inactive	inactive	inactive	inactive	inactive	inactive	inactive	inactive	inactive	–	–	–
Nc1ccccc1C(=O)O	inactive	inactive	inactive	inactive	inactive	inactive	inactive	inactive	inactive	–	inactive	inactive	inactive	inactive	inactive	inactive	inactive	–	–	–
CCOP(=S)(OCC)SCCSCC	inactive	inactive	inactive	inactive	inactive	–	inactive	inactive	inactive	inactive	inactive	inactive	inactive	inactive	inactive	inactive	inactive	inactive	inactive	inactive
CCC[N+](=O)[O-]	inactive	inactive	inactive	inactive	inactive	inactive	inactive	inactive	inactive	inactive	inactive	inactive	inactive	inactive	inactive	inactive	inactive	–	–	inactive
O=[N+]([O-])c1ccc(Oc2ccc(Cl)cc2Cl)cc1	inactive	inactive	inactive	inactive	inactive	54.8 µM (active) and 30.6 µM (active)	inactive	inactive	inactive	inactive	inactive	inactive	inactive	inactive	inactive	inactive	inactive	inactive	inactive	inactive
C=CCO	inactive	inactive	inactive	inactive	inactive	inactive	inactive	inactive	inactive	inactive	inactive	inactive	inactive	inactive	inactive	inactive	inactive	inactive	inactive	inactive
CCCCCCCCCl	inactive	inactive	inactive	inactive	inactive	inactive	inactive	inactive	inactive	inactive	inactive	inactive	inactive	inactive	inactive	inactive	inactive	inactive	inactive	–
CCCN(CCC)N=O	inactive	inactive	inactive	inactive	inactive	inactive	–	inactive	inactive	inactive	inactive	inactive	inactive	inactive	inactive	inactive	inactive	inactive	inactive	–
c1ccc2c(c1)Oc1ccccc1O2	inactive	inactive	inactive	inactive	inactive	inactive	inactive	inactive	inactive	inactive	inactive	inactive	inactive	inactive	inactive	inactive	inactive	inactive	inactive	inactive
O=c1[nH]c2ccccc2c(=O)o1	inactive	inactive	inactive	inactive	inactive	inactive	inactive	inactive	inactive	–	inactive	inactive	inactive	inactive	inactive	inactive	inactive	inactive	inactive	–
CC(C)C1(C)N=C(c2nc3ccccc3cc2C(=O)O)NC1=O (stereo unspecified)	inactive	inactive	inactive	inactive	inactive	inactive	inactive	inactive	inactive	inactive	inactive	inactive	inactive	inactive	inactive	inactive	inactive	inactive	inactive	inactive
CCCCOC(=O)c1ccccc1C(=O)OCCCC	inactive	inactive	inactive	inactive	inactive	inactive	inactive	inactive	inactive	inactive	inactive	inactive	inactive	inactive	inactive	inactive	inactive	inactive	–	–
O=[N+]([O-])c1ccc([As](=O)(O)O)cc1	inactive	inactive	inactive	inactive	inactive	inactive	inactive	inactive	inactive	inactive	inactive	inactive	inactive	inactive	inactive	inactive	inactive	inactive	inactive	inactive
CN(C)CCO	inactive	inactive	inactive	inactive	inactive	inactive	inactive	inactive	inactive	inactive	inactive	inactive	inactive	inactive	inactive	inactive	inactive	inactive	inactive	–
O=NN1CCCCCCC1	inactive	inactive	inactive	inactive	inactive	inactive	inactive	inactive	inactive	inactive	inactive	inactive	inactive	inactive	inactive	inactive	inactive	inactive	inactive	inactive

— PubChem BioAssay (Tox21)
